Assay results: PubChem BioAssay AID1745850 (National Center for Advancing Translational Sciences (NCATS), 2022)
The whole screen tested about 2,100 compounds, of which about 260 (12%) were called active. Another 58% or so got no clear call; they are omitted. The call rests on the fitted dose curve; in most records, active means well fitted cell-killing curve with a large enough effect; inconclusive means small, poorly fitted or top-dose-only effect, or effect the other way; inactive means flat fitted curve, though single readings scatter. The list shows a part of the results.

Assay: Viability Counterscreen for Confirmatory qHTS for Inhibitors of ATXN expression; further: nearly all actives have a fitted effect of over 50% in size
Conditions: HEK-293 ATXN2-luc cells viability, CellTiter-Fluor, 24 h; activity change, negative = cytotoxicity: at the top concentration
In short: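 Cells with an ATXN2-luciferase reporter were dosed in a dilution series for 24 h at 37 degrees C. Viability was read first with Gly-Phe-AFC at 25 uM final (fluorescence, ex 405/em 540), then SteadyGlo luminescence. Medium-only wells defined 100% inhibition.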
Potency means the concentration at half of the fitted maximal effect.

| SMILES | activity change, negative = cytotoxicity | Potency |
| --- | --- | --- |
| CCn1c(C)cc(C(=O)CN2C(=O)c3ccccc3S2(=O)=O)c1C | -1.78% (inactive) | – |
| C/C(=N\NC(=O)C12CCC(C)(C(=O)O1)C2(C)C)c1ccccc1O (stereo not given) | -16.2% (inactive) | – |
| CCOc1cc(/C=N/Nc2cc(C)nc(-n3nc(C)cc3C)n2)ccc1O | – | 3.98 µM (active) |
| Cc1cc(C(=O)CN2C(=O)c3ccccc3S2(=O)=O)c(C)n1C(C)C | 4.42% (inactive) | – |
| Cc1cc(C)cc(NC(=O)CCC(=O)Nc2cc(C)on2)c1 | -6.58% (inactive) | – |
| Cc1c(N=C2N=C(NC(=O)c3ccc(F)cc3)c3ccccc32)c(=O)n(-c2ccccc2)n1C | -23.7% (inactive) | – |
| Cc1noc(C)c1CSCC(=O)Nc1nc(-c2ccc(F)c(F)c2)cs1 | – | 28.2 µM (active) |
| S=C(Nc1ccccc1)Nc1ccc(OCc2ccc(Cl)cc2Cl)cc1 | -16.1% [at 57.5 µM] (inactive) | – |
| CCC(=O)OCCNc1cc(Sc2nc3ccccc3[nH]2)c2nonc2c1[N+](=O)[O-] | – | 3.16 µM (active) |
| CCc1cc(C)cc(OCCNC(=O)c2cncc(Br)c2)c1 | -9.86% [at 57.5 µM] (inactive) | – |
| O=C(Nc1cccc(S(=O)(=O)C(F)F)c1)c1ccc(Cl)c(S(=O)(=O)N2CCOCC2)c1 | – | 28.2 µM (active) |
| O=C(Nc1cccc(Br)c1)Oc1cccc2cccnc12 | -27.9% [at 57.5 µM] (inactive) | – |
| CN1CCN(c2cc(-c3cc(O)c4ncccc4c3)ccn2)CC1 | – | 31.6 µM (active) |
| O=C(N/N=C/c1ccc([N+](=O)[O-])s1)c1ccccc1Br | – | 22.4 µM (active) |
| O=[N+]([O-])c1ccccc1S(=O)(=O)Nc1cccc2cccnc12 | – | 17.8 µM (active) |
| CCc1c(C)nc2ncnn2c1N1CCC(C(=O)Nc2ccc(C)cc2)CC1 | -16.8% [at 57.5 µM] (inactive) | – |
| O=C(N/N=C/c1cc(Br)ccc1O)c1ccncc1 | -3.23% (inactive) | – |
| CC(C)(C)c1ccc(C(=O)N2CCCCCC2=O)cc1 | -15.8% [at 57.5 µM] (inactive) | – |
| CCOC(=O)COc1ccc(Br)cc1/C=C/c1[nH]c(=O)[nH]c(=O)c1[N+](=O)[O-] | -26.2% (inactive) | – |
| C=CCn1c(COc2ccccc2)nnc1SCC(=O)N/N=C/c1cc(Cl)ccc1O | -24.6% [at 57.5 µM] (inactive) | – |
| CC(C(=O)c1ccc(-c2ccccc2)cc1)[n+]1cccc(NC(=O)c2ccccc2)c1 (stereo not given) | -5.41% (inactive) | – |
| Cc1ccc(C(=O)CN2C(=O)c3ccccc3S2(=O)=O)cc1 | 5.17% (inactive) | – |
| N#C/C(=C\c1ccc([N+](=O)[O-])o1)c1nc2ccccc2[nH]1 | – | 7.94 µM (active) |
| CC1CCN(Cc2c(C(=O)N/N=C/c3cc(Br)ccc3O)nnn2-c2nonc2N)CC1 | -17% (inactive) | – |
| Cc1cc(OCCCCCn2ccnc2)cc(C)c1Cl | -28.4% [at 57.5 µM] (inactive) | – |

| SMILES | activity change, negative = cytotoxicity | Potency |
| --- | --- | --- |
| Cc1cc(Cl)ccc1-c1cc2nc(NCCCN(C)C)n(C)c(=O)c2s1 | 15% (inactive) | – |
| Cc1nn(-c2ccccc2)c(N2CCCC2)c1/C=N/NC(=O)c1cc2ccccc2cc1O | -15.2% (inactive) | – |
| COc1cccc(C2CC(c3c(-c4ccccc4)c4cc(Cl)ccc4[nH]c3=O)=NN2S(C)(=O)=O)c1OC (stereo not given) | -18.9% (inactive) | – |
| Cc1cc(C(=O)CN2C(=O)c3ccccc3S2(=O)=O)c(C)n1CC1CCCO1 (stereo not given) | -6.33% [at 57.5 µM] (inactive) | – |
| Cc1ccccc1C(=O)/C(C#N)=N/Nc1c(C)n(C)n(-c2ccccc2)c1=O | – | 10 µM (active) |
| O=C(CCCN1C(=O)S/C(=C\c2ccccc2)C1=O)NNC(=O)c1ccccc1O | -29.5% [at 57.5 µM] (inactive) | – |
| NC(=S)n1[nH]c(-c2ccc([N+](=O)[O-])cc2)c(N=Nc2cccc(Cl)c2)c1=O | – | 11.2 µM (active) |
| O=C(NNC1=Nc2ccccc2SC1)c1ccc(Cl)cc1 | -23.5% (inactive) | – |
| CCN1CC2=C(OC(N)=C(C#N)C2c2cccs2)/C(=C\c2cccs2)C1 (stereo not given) | -21.6% (inactive) | – |
| COc1ccc(/C=N/Nc2cc(N3CCCC3)nc(N3CCCC3)n2)cc1 | – | 3.16 µM (active) |
| Cc1cccc(/C=N/NC(=O)c2cccc(Cl)c2)n1 | -18.5% (inactive) | – |
| O=C(O)COc1ccc2oc3ccccc3c2c1 | 7.02% (inactive) | – |
| COc1cc(/C=C/C(=O)Nc2ccc(OC)c(S(=O)(=O)N3CCOCC3)c2)ccc1OCC#N | -23% (inactive) | – |
| CC(SC(C)C(=O)NN=Cc1cccc(Cl)c1)C(=O)NN=Cc1cccc(Cl)c1 (stereo not given) | -28.8% (inactive) | – |
| COc1ccc(C)cc1NC(=O)C(Sc1nnc(-c2ccncc2)n1-c1ccc(Cl)cc1)c1ccccc1 (stereo not given) | -12.9% (inactive) | – |
| O=C1C=Cc2cccc3ccc(O)c1c23 | 4.45% (inactive) | – |
| COc1ccc(Nc2nc(N3CCCC3)c3ccccc3n2)cc1 | – | 35.5 µM (active) |
| CCCNC(=O)c1ccc2c(=O)c(O)c(-c3ccc(F)cc3)[nH]c2c1 | -12.7% [at 57.5 µM] (inactive) | – |
| CC1CCN(C(=O)c2cc3nc(-c4ccccc4)cc(-c4ccccc4)n3n2)CC1 | -2.33% (inactive) | – |
| COC(=O)C1=C(C)N(c2ccc(Cl)c(Cl)c2)C(=O)C1 | -20% (inactive) | – |
| NC(N)=N/N=C/c1ccc(Cl)c(Cl)c1 | – | 28.2 µM (active) |
| NC(Cc1ccccc1)c1csc(Nc2nccc(C(F)(F)F)n2)n1 (stereo not given) | – | 14.1 µM (active) |
| COc1ccccc1Cc1c(-c2ccco2)nc2c(C)cc(Br)cn12 | – | 10 µM (active) |
| CN(C)c1ccc2c(c1)OC(N)=C(C#N)C2c1cccc(F)c1 (stereo not given) | -25.8% [at 57.5 µM] (inactive) | – |
| CCn1c2ccccc2c2cc(NC(=O)COC(=O)c3ccccc3F)ccc21 | 2.58% (inactive) | – |
